35 compounds from PubChem BioAssay (EPA / NIEHS) can be followed below.

Each structure is given as a SMILES string. Active and inactive are the calls of the source. The calls were made as follows: active = hit-call score of the fitted dose curve at least 0.9, where 1 is the maximum; inactive = score below 0.9.

For orientation: AC50 means the midpoint of the concentration-response curve, whichever way the signal moves.

Sequence of CCAAT/enhancer-binding protein beta (Homo sapiens) (P17676 whole entry, looked up): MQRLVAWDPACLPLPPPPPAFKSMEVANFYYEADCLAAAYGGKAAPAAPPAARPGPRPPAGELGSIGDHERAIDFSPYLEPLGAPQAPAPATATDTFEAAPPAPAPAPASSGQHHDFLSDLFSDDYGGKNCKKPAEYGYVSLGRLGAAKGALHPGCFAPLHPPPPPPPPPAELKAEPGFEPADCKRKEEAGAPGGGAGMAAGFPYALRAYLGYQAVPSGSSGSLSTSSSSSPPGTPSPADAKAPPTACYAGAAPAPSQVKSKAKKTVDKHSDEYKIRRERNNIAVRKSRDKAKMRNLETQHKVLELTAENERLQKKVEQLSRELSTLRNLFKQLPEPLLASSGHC

System in one test: not listed separately
Kind of test: ATG_CRE_CIS: Attagene CIS-FACTORIAL HepG2 Assay for human cAMP Responsive Element (CRE) binding protein 3 (AID 2282926). The following applies: HepG2 CRE cis-reporter, Attagene multiplexed mRNA; actives raise or lower the signal. The gist of the method: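 Endogenous CRE-binding activity in HepG2 is reported through a cis-regulated transfected reporter. Following a day of exposure, mRNA levels are determined by reverse transcription PCR and fluorescent fragment analysis; fits run in both directions versus DMSO.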
Consider `CNC(=S)NC`, for which the call was inactive.

As for `CCCCC(CC)COP(=O)(O)OCC(CC)CCCC` (centres undefined), the call was inactive.

`C=C(C)C(=O)OCC(F)(F)C(F)(F)C(F)(F)F`: the compound was classed as inactive.

For `COC(=O)C1CCC(C(=O)OC)CC1` (centres undefined), the outcome was inactive. Turning to `C=CC/C=C/C/C=C/C/C=C/C`, the compound was classed as inactive.

For `O=C(O)C(F)(F)C(F)(F)C(F)(F)C(F)(F)C(F)(F)C(F)(F)C(F)(F)C(F)(F)C(F)(F)C(F)(F)C(F)(F)C(F)(F)C(F)(F)F`, the call was inactive. With `C=CC(=O)OCC(F)(F)C(F)(F)C(F)(F)C(F)(F)C(F)(F)C(F)(F)C(F)(F)F`, the outcome was inactive. Take `N=C(N)C(F)(F)C(F)(F)C(F)(F)C(F)(F)C(F)(F)C(F)(F)C(F)(F)F`: the call was inactive. Take `Nc1ccc(S(=O)(=O)Nc2nccs2)cc1`: the result was inactive. Turning to `O=C(C=Cc1ccccc1)OCC=Cc1ccccc1`, the outcome was inactive.

Regarding `FC(F)(F)C(F)(F)C(F)(F)C(F)(F)C(F)(F)CCI`, the call was inactive. As to `Nc1ccc(Oc2cccc(Oc3ccc(N)cc3)c2)cc1`, the concentration at half-maximal activity (AC50) is 145 µM (active).

Regarding `FC1CC(F)(F)C(F)(F)C1(F)F` (centres undefined), the outcome was inactive. Turning to `CCCCCCCOC(=O)c1ccccc1C(=O)OCCCCCCC`, the compound was classed as inactive.

Another test deals with CCAAT/enhancer-binding protein beta (Homo sapiens) (UniProt P17676). Kind of test: ATG_C_EBP_CIS: Attagene CIS-FACTORIAL HepG2 Assay for human CCAAT/Enhancer Binding Protein (C/EBP) beta (AID 2282927). The following applies: HepG2 Attagene cis-factorial transcription factor reporter; actives raise or lower the signal. An outline of the steps:
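Transiently transfected HepG2 (MRTU library, endogenous TF-driven promoters); 24 h dosing; total RNA → oligo(dT) RT → PCR → 6-FAM primer extension → HpaI digest → CE; fit bidirectionally vs DMSO.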
`Nc1cc(Cl)c(N)c(Cl)c1`: the outcome was inactive. `O=C(CC(=O)C(F)(F)C(F)(F)F)C(F)(F)F`: the outcome was inactive.

In the case of `FC(F)(F)C(F)(F)CNCC(F)(F)C(F)(F)F`, the outcome was inactive. As to `CCc1c(Br)c(Br)c(Br)c(Br)c1Br`, the outcome was inactive.

With `C=C(C)C(=O)OCCC(F)(F)C(F)(F)C(F)(F)C(F)(F)C(F)(C(F)(F)F)C(F)(F)F`, the result was inactive. With `C=CC(=O)OCC(F)(F)C(F)(F)C(F)(F)C(F)(F)COC(=O)C=C`, the concentration at half-maximal activity (AC50) was 50 µM (active). As for `CCc1ccc(C(c2ccc(CC)cc2)C(Cl)Cl)cc1`, the outcome was inactive.

Turning to `CO[Si](OC)(c1ccccc1)c1ccccc1`, the outcome was inactive. Regarding `Cc1cc(C)cc(O)c1`, the outcome was inactive. Take `CCCCCCOC(=O)c1ccccc1O`: the result was inactive. Consider `O=C(O)C(F)(F)C(F)(F)C(F)(F)C(F)(F)C(F)(F)C(F)(F)C(F)(F)C(F)(F)C(F)(F)C(F)(F)C(F)(F)C(F)(F)F`, for which the outcome was inactive. Consider `CCCCCCS`, for which the outcome was inactive. As for `CCCCOc1ccc(N)cc1`, the outcome was inactive. For `c1ccc(-c2ccccc2-c2ccccc2)cc1`, the result was inactive.

Take `FC(F)(F)C(F)(F)C(F)(F)C(F)(F)C(F)(F)C(F)(F)C(F)(F)C(F)(F)CCS`: the result was inactive. Turning to `CCCCNc1ccccc1`, the result was inactive. With `OCC(F)(F)C(F)(F)C(F)(F)C(F)(F)C(F)(F)C(F)(F)F`, the AC50 is 204 µM (active). Turning to `O=C(O)C(F)(F)C(F)(F)C(F)(F)C(F)(F)F`, the outcome was inactive. Regarding `Cc1ccc(S(=O)(=O)OCC(F)(F)C(F)(F)C(F)(F)C(F)(F)C(F)(F)C(F)F)cc1`, the result was inactive. Take `CCCCCCOC(=O)c1ccccc1`: the result was inactive. For the compound `CCN(Cc1cccc(S(=O)(=O)O)c1)c1ccc(C(=C2C=CC(=[N+](CC)Cc3cccc(S(=O)(=O)O)c3)C=C2)c2ccc(O)cc2S(=O)(=O)[O-])cc1`, the outcome was inactive. On to `CNC(=S)NC`, for which the outcome was inactive. On the same count and under the same terms, to `CCCCC(CC)COP(=O)(O)OCC(CC)CCCC` (centres undefined) belongs “inactive”; to `C=C(C)C(=O)OCC(F)(F)C(F)(F)C(F)(F)F`, “inactive”. In the case of `COC(=O)C1CCC(C(=O)OC)CC1` (centres undefined), the outcome was inactive.

`C=CC/C=C/C/C=C/C/C=C/C`: the outcome was inactive. Take `O=C(O)C(F)(F)C(F)(F)C(F)(F)C(F)(F)C(F)(F)C(F)(F)C(F)(F)C(F)(F)C(F)(F)C(F)(F)C(F)(F)C(F)(F)C(F)(F)F`: the outcome was inactive.

`C=CC(=O)OCC(F)(F)C(F)(F)C(F)(F)C(F)(F)C(F)(F)C(F)(F)C(F)(F)F`: the outcome was inactive. Consider `N=C(N)C(F)(F)C(F)(F)C(F)(F)C(F)(F)C(F)(F)C(F)(F)C(F)(F)F`, for which the half-maximal activity concentration (AC50) was 111 µM (active). Take `Nc1ccc(S(=O)(=O)Nc2nccs2)cc1`: the outcome was inactive. Still for that read-out and setting: with `O=C(C=Cc1ccccc1)OCC=Cc1ccccc1` the entry was “inactive”. On to `FC(F)(F)C(F)(F)C(F)(F)C(F)(F)C(F)(F)CCI`, for which the outcome was inactive. `Nc1ccc(Oc2cccc(Oc3ccc(N)cc3)c2)cc1`: the result was inactive. For the compound `FC1CC(F)(F)C(F)(F)C1(F)F` (centres undefined), the result was inactive. `CCCCCCCOC(=O)c1ccccc1C(=O)OCCCCCCC`: the result was inactive.

System in a further test: not listed separately
The test can be described thus: ATG_CMV_CIS: Attagene CIS-FACTORIAL HepG2 Assay for human CMV (Internal Marker) (AID 2282928).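 Also: endpoint acts as a background internal control marker rather than a target.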 The following applies: HepG2 CMV promoter reporter, transcription factor profiling; actives raise or lower the signal. An outline of the steps:
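After transient transfection of HepG2 with reporter transcription units driven by cis-regulatory promoters, cells receive test chemical for 24 h. Labeled reporter amplicons, digested with HpaI, are sized and quantified by capillary electrophoresis against DMSO.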
Consider `Nc1cc(Cl)c(N)c(Cl)c1`, for which the result was inactive. Regarding `O=C(CC(=O)C(F)(F)C(F)(F)F)C(F)(F)F`, the compound was classed as inactive.

With `Cc1cc(C)cc(O)c1`, the compound was classed as inactive. The same measure, in the same setting: with `CCCCCCOC(=O)c1ccccc1O` the entry was “inactive”.

With `O=C(O)C(F)(F)C(F)(F)C(F)(F)C(F)(F)C(F)(F)C(F)(F)C(F)(F)C(F)(F)C(F)(F)C(F)(F)C(F)(F)C(F)(F)F`, the compound was classed as inactive.

Regarding `CCCCCCS`, the compound was called inactive.

For `FC(F)(F)C(F)(F)C(F)(F)C(F)(F)C(F)(F)C(F)(F)C(F)(F)C(F)(F)CCS`, the compound was called inactive.

In the case of `OCC(F)(F)C(F)(F)C(F)(F)C(F)(F)C(F)(F)C(F)(F)F`, the result was inactive. Take `O=C(O)C(F)(F)C(F)(F)C(F)(F)C(F)(F)F`: the result was inactive.

`Cc1ccc(S(=O)(=O)OCC(F)(F)C(F)(F)C(F)(F)C(F)(F)C(F)(F)C(F)F)cc1`: the compound was classed as inactive.

In the case of `CCCCCCOC(=O)c1ccccc1`, the call was inactive. For the compound `CNC(=S)NC`, the compound was classed as inactive. Consider `CCCCC(CC)COP(=O)(O)OCC(CC)CCCC` (centres undefined), for which the call was inactive. Regarding `C=C(C)C(=O)OCC(F)(F)C(F)(F)C(F)(F)F`, the result was inactive. For the compound `COC(=O)C1CCC(C(=O)OC)CC1` (centres undefined), the compound was called inactive.

On to `C=CC(=O)OCC(F)(F)C(F)(F)C(F)(F)C(F)(F)C(F)(F)C(F)(F)C(F)(F)F`, for which the result was inactive. On to `Nc1ccc(S(=O)(=O)Nc2nccs2)cc1`, for which the compound was classed as inactive. Take `FC(F)(F)C(F)(F)C(F)(F)C(F)(F)C(F)(F)CCI`: the half-maximal activity concentration (AC50) is 97.7 µM (active).

As for `Nc1ccc(Oc2cccc(Oc3ccc(N)cc3)c2)cc1`, the AC50 was 45.1 µM (active). Take `FC1CC(F)(F)C(F)(F)C1(F)F` (centres undefined): the outcome was inactive.
